Experimental data from PubChem BioAssay AID777 (Sanford-Burnham Center for Chemical Genomics, 2007).
In all, about 96,000 compounds went through this assay and about 19,000 (20%) were called active. The list is a sample of the results. A number with no mark means an inactive call.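 Rule for the calls: active = blocking of liver enzyme CYP2C9 beyond about 50% at 5 µM (limit read from the data); inactive = the rest.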

What follows are molecules tested against Cytochrome P450 2C9 (Homo sapiens) (UniProt P11712) (assay: blockers of cytochrome P450 2C9 activity – biochemical, luminescence, ADME assay, primary screen (AID 777)). Settings: CYP2C9 Supersomes, luciferin-H conversion, at 5 µM, active compounds read high.
Chain of Cytochrome P450 2C9 (Homo sapiens) (P11712 whole entry, looked up): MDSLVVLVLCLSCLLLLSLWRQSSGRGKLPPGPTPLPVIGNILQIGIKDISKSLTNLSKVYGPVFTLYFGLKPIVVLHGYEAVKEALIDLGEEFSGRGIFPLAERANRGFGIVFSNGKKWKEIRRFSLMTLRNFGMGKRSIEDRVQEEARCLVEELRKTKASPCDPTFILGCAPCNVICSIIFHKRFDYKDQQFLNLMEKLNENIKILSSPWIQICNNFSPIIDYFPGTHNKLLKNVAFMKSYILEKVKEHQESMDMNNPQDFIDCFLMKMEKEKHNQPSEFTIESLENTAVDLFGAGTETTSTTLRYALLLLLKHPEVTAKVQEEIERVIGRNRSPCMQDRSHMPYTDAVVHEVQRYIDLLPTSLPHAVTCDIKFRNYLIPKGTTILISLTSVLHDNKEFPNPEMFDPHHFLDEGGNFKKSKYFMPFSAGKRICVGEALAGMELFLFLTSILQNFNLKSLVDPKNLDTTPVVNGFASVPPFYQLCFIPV

| SMILES | inhibition |
| --- | --- |
| CC1(C)CC(=O)C=C(NCCN2CCNCC2)C1 | -8.1% |
| COC(=O)c1ccc(NC(=O)CSc2nnc(CNc3ccc(OC)cc3)n2C)cc1 | 34% |
| Cc1ccc(-c2csc(N(Cc3ccco3)C(=O)c3cccs3)n2)cc1 | 91.6% (active) |
| CC(C)C(C)NC(=O)COc1ncnc2ccccc12 (configuration not stated) | 14.1% |
| COc1ccc(OC)c(NC(=O)CSc2nc(N)c(-c3ccccc3)c(=O)[nH]2)c1 | 29.2% |
| O=C(Cn1cnc2c(nnn2-c2ccccc2)c1=O)N1CCC(Cc2ccccc2)CC1 | -30.4% |
| CC(C)(C)Oc1ncc(Br)c(OC(C)(C)C)n1 | -16.6% |
| CCC(c1nnnn1C1CCCC1)N1CCN(C(=O)c2ccco2)CC1 (configuration not stated) | 84.4% (active) |
| CCC(C)(C(=O)NC1CCCC1)N(C(=O)CNC(C)=O)c1ccc(C)cc1 (configuration not stated) | 2.8% |
| CC(C)(C)n1c(=O)[nH]c2c(c1=O)CCC2 | -7.2% |
| O=C1CCC(=O)N1CCOP1(=O)COc2ccccc2OC1 | -19.3% |
| O=C(NCc1ccco1)c1ccc(Cn2c(=O)c3sccc3n(Cc3ccc(F)cc3)c2=O)cc1 | 79.7% (active) |
| Cc1ccc2cc(C#N)c(SCC(=O)NCC3CCCO3)nc2c1C (configuration not stated) | -3.8% |
| C=CCCC(=O)Nc1nc(C)c(-c2csc(Nc3ccc(Cl)cc3)n2)s1 | 38.2% |
| CC1(C)CC(=O)C2=C(C1)N=C1SCCC(=O)N1C2c1ccc(C(F)(F)F)cc1 (configuration not stated) | -19.2% |
| O=C(NCC(F)(F)F)Nc1nnc(C(F)(F)F)s1 | -13.1% |
| CC(C)CC(=O)N/C(N)=N/c1nc2ccccc2s1 | 27.6% |
| Cc1nnc(NCCO)c2ccccc12 | -5.4% |
| CC(=O)NNc1cc(=O)c2c(=O)n(C)c(=O)n(C)c2[nH]1 | 6.5% |
| COc1ccc(C(=O)Cn2nnc(-c3ccc(N4CCOCC4)cc3)n2)cc1OC | -6% |
| Cc1ccccc1CSCC(=O)NC(=O)NC(C)(C)C | 62.3% (active) |
| O=C(CCCN1C(=O)c2ccccc2C1=O)Oc1ccc(Cl)cc1 | 19.8% |
| Cc1cc(C)cc(N(CC(=O)Nc2c(C)n(C)n(-c3ccccc3)c2=O)S(C)(=O)=O)c1 | 16.3% |
| CCCC(=O)Nc1c(O)c2ccccc2[nH]c1=O | 5.2% |
| O=C(/C=C/c1cc2c(cc1Br)OCO2)NCc1ccc(Cl)cc1 | -6.4% |
| CC1CCCCN1S(=O)(=O)c1ccc(C(=O)Nc2nnc(-c3cccs3)o2)cc1 (configuration not stated) | 7.8% |
| CC1Cc2ccccc2N1C(=O)CSc1nc2ccccc2o1 (configuration not stated) | 28.2% |
